# Test results published in ChEMBL document CHEMBL3433997, “St. Jude Leishmania screening dataset” (2016).
# Tests used:
# Assay type in all cases: functional
# [1] = molecular target: Solute carrier family 2, facilitated glucose transporter member 1 (Homo sapiens) (UniProt P11166); test: ST_JUDE_LEISH: Cytotoxicity at 2uM final concentration against transgenic Leishmania Mexicana promastigotes LmGLUT1 that are glucose transport deficient and complemented with the human glucose transporter GLUT1. Activity is measured by DNA content using SYBR green in vitro
# [2] = molecular target: Hexose transporter 1 (Plasmodium falciparum) (UniProt O97467); test: ST_JUDE_LEISH: Cytotoxicity at 2uM final concentration against transgenic Leishmania Mexicana promastigotes LmPfHT that are glucose transport deficient and complemented with the Plasmodium falciparum hexose transporter. Activity is measured by DNA content using SYBR green in vitro
# [3] = molecular target: Glucose transporter (Leishmania mexicana) (UniProt O61059); test: ST_JUDE_LEISH: Cytotoxicity at 2uM final concentration against transgenic Leishmania Mexicana promastigotes LmGT2 that are glucose transport deficient and complemented with the L. Mexicana glucose transporter 2. Activity is measured by DNA content using SYBR green in vitro
# Sequence of Solute carrier family 2, facilitated glucose transporter member 1 (Homo sapiens) (P11166 whole entry): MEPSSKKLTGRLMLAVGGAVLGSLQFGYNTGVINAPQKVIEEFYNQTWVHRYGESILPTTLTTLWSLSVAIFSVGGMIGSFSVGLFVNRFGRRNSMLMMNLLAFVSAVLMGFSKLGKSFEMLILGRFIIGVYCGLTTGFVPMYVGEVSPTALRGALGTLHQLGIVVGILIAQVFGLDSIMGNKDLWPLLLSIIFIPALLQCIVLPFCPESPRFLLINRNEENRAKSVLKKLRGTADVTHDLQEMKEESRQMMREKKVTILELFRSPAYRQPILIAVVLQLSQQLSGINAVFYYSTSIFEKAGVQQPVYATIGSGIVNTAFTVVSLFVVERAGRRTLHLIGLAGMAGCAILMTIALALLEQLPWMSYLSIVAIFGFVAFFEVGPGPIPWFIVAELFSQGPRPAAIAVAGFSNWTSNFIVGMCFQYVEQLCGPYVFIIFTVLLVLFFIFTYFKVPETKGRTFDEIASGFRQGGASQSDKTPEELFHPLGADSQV
Structure (SMILES),inhibition [1] [%],inhibition [2] [%],inhibition [3] [%]
COc1cc(COc2c(C)nc(N)nc2N)cc(OC)c1OC,5.98,4.54,4.97
CCc1c(CCNCCCCCCNCCc2ccc([N+](=O)[O-])cc2)ccc(OC)c1OC,12.1,10.1,12.9
O=C(NC1CC1)c1ccc(N2CCCC(COc3ccc4c(c3)CCCC4)C2)nc1 (stereo not drawn),2.1,1.8,1.93
c1ccc(C(c2ccccc2)N2CCC(NCc3ccc(OCCCN4CCCCC4)cc3)CC2)cc1,8.52,11.3,10.7
NCCCNc1ccnc2cc(Cl)ccc12,-0.29,1.55,10.7
O=C1C(c2ccccc2)=C(Nc2ccc([N+](=O)[O-])cc2)c2ccccc21,6.69,9.53,2.14
Cc1noc(C)c1-c1cccc(C(=O)NC2CCN(CCNC(=O)C(c3ccccc3)c3ccccc3)CC2)c1,2.71,1.09,1.64
CC(C)COc1ccc(Cl)cc1Cc1ccc(-c2nc3ccc(F)c(F)c3[nH]2)o1,0.98,-1.63,0.57
Nc1cccc(-c2ccc3ccnc(N)c3c2)c1,3.63,4.39,3.35
CC1CN(c2cnn(Cc3ccc(NC(=O)Nc4cccc(C(F)(F)F)c4)cc3)c(=O)c2Cl)CC(C)N1 (stereo not drawn),3.97,3.35,-1.12
COc1ccc2ncc(C#N)c(CCN3C4CCC3CC(NCc3ccc5c(n3)NC(=O)CS5)C4)c2c1 (stereo not drawn),4.35,4.33,1.45
COc1ccc(NC(=O)NC2CCN(CCCOc3cc(C)nc4ccccc34)CC2)cc1OC,0.88,1.97,-3.5
CCc1c(C(=O)NC2CCC(N3CCC(c4ccccc4OC)CC3)CC2)[nH]c2ccc(Br)cc12 (stereo not drawn),0.33,-0.12,-0.91
Cc1cc(Br)cnc1CCCCNc1cc(=O)c2ccccc2[nH]1,4.59,6.14,4.81
COc1cc(NCCCNCc2cn(S(=O)(=O)c3ccccc3)c3ccccc23)nc2ccccc12,3.92,4.04,3.17
Cc1cc(F)ccc1Nc1nc(N(C)c2ccccc2)c2cc(OCCN(C)C)ccc2n1,7.87,6.84,2.04
